Consider 24 molecules from PubChem BioAssay (NCATS).

Structures are written as SMILES. Records with an inconclusive call do not appear. A number with no mark means an inactive call. Activity calls are given as the source filed them. Calls come from the whole dose curve; as a rule, active = well fitted inhibition curve with a large enough effect; inconclusive = small, poorly fitted or top-dose-only effect; inactive = flat fitted curve, though single readings scatter.

What all share (assay): Cytotoxic Profiling of Annotated Libraries Using Quantitative High-Throughput Screening (AID 1296008); note: nearly all actives have a fitted effect of over 60% in size
Holding throughout (settings): Five cell lines viability, CellTiter-Glo ATP luminescence, 48-72 h; max response: hits give low values
In general terms: In ATP-based viability assays light output follows the ATP content of the culture.

The test system of one assay is CRL-7250. The method, boiled down: (§1)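 Cytotoxicity was measured as CellTiter-Glo ATP luminescence, read after 10 min at room temperature. Compound treatment of the cells lasted 48 or 72 hr at 37 degrees Celsius in a qHTS format.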
Another assay concerns HEK293. The procedure, abridged: as §1
A further assay has as its system HaCat. The method, boiled down:
as §1

A further assay deals with NIH3T3. The procedure, abridged: as §1
% is set by controls: 0 for no effect and ±100 for the full control effect; potency is the fitted concentration of half-maximal effect.

On to `CCOC(=O)c1cnc2ccc(-c3cncc(NS(=O)(=O)c4ccccc4)c3)cn12`, for which the Potency in the assay with CRL-7250 was 4110 nM (active); in the assay with HEK293, 1030 nM (active); in the assay with HaCat, 1460 nM (active); with NIH3T3, 1160 nM (active).

As to `O=C(NCCCc1ccccc1)c1cccc(-c2cc(O)c3ncccc3c2)c1`, the results for the Potency in the assay on CRL-7250, with HEK293 and with HaCat were 5170 nM (active), 20600 nM (active) and 25900 nM (active), respectively.

In the case of `COc1c(C)cnc(Cn2cc(C#CCC(C)(C)O)c3c(Cl)nc(N)nc32)c1C`, the Potency was 259 nM (active) in the assay with CRL-7250, 51.7 nM (active) in the assay on HEK293, 73.1 nM (active) in the assay on HaCat and 206 nM (active) in the assay with NIH3T3.

With `CC(C)(C)c1ccc(C(=O)Nc2cc(Cl)c(Br)cc2C(=O)O)cc1`, the results for the max response in the assay on CRL-7250, with HaCat and in the assay on NIH3T3 were -0.778%, -1.9% and -19.1%, respectively. The Potency in the assay on HEK293 was 23100 nM (active).

As to `N#Cc1ccnc(Nc2cc(C3CCN(C4COC4)CC3)cc(N3CCC(F)(F)C3)n2)c1`, the Potency in the assay on CRL-7250 was 11700 nM (active); in the assay on HEK293, 8310 nM (active); in the assay on HaCat it was 23400 nM (active); in the assay on NIH3T3, 20900 nM (active).

Consider `COc1ccc(-c2cc3onc(-c4ccncc4)c3c(=O)n2C)cc1`, for which the Potency in the assay on CRL-7250 was 651 nM (active); with HEK293, 1300 nM (active). Moreover, the max response with HaCat was -2.33%.

As for `COC(C)(C)CCn1nc(Nc2c(C)cccc2C)c2cnc(Nc3ccc(OCCN4CCCC4)c(F)c3)nc21`, the Potency was 1160 nM (active) in the assay with CRL-7250, 7310 nM (active) in the assay with HEK293, 1300 nM (active) in the assay on HaCat and 411 nM (active) with NIH3T3.

As for `CC(C)n1cnc2c(-c3cnc(N)nc3)nc(N3CCOCC3)nc21`, the Potency with CRL-7250 is 709 nM (active); with HEK293 it was 1780 nM (active); with HaCat, 632 nM (active).

For the molecule `CCCCC1CCN(CCCN2C(=O)CCc3ccccc32)CC1`, the max response with CRL-7250 was -13.3%; with HaCat, -2.1%; in the assay with NIH3T3 it was -7.86%. The Potency in the assay with HEK293 is 18400 nM (active).

As to `COc1cc(O)cc(OC2OC(CO)C(O)C(O)C2O)c1` (stereo unspecified), the max response is -0.834% in the assay on CRL-7250, 0.556% with HEK293 and -5.91% in the assay with HaCat. Also, the molecule was called inactive in the assay with NIH3T3.

Turning to `O=c1cc(NCCCN[C@@H]2CCOc3c(Br)cc(Br)cc32)[nH]c2ccsc12`, the values for the max response with CRL-7250, in the assay with HaCat and in the assay with NIH3T3 were 1.96%, -8.13% and 2.02%, respectively. In the assay with HEK293, the Potency was 5800 nM (active).

Turning to `CC(C)c1ccccc1OC(=O)NCCc1ccc2ccccc2c1`, the max response in the assay with CRL-7250 is -4.95%; with HEK293, 2.54%; with HaCat, 3.54%; in the assay on NIH3T3, 3.78%.

As for `C=CC(=O)Nc1cccc(Nc2nc(Nc3ccc(NC4CN(CCF)C4)cc3OC)ncc2C(F)(F)F)c1`, the Potency with CRL-7250 is 7310 nM (active); in the assay with HEK293, 8200 nM (active); in the assay with HaCat, 3660 nM (active); in the assay with NIH3T3 it was 13000 nM (active).

On to `CC(O)C(C)n1ncn(-c2ccc(N3CCN(c4ccc(OCC5COC(Cn6cncn6)(c6ccc(Cl)cc6Cl)O5)cc4)CC3)cc2)c1=O` (stereo unspecified), for which the call in the assay on CRL-7250 was inactive. Also, the Potency with HEK293 was 16400 nM (active). The max response in the assay on HaCat was -3.2%.

Turning to `C=C[C@@]12COC(=O)C(=C)[C@@H]1[C@@H](O)[C@H](C(=C)C(=O)OC)[C@@H](O)C2`, the max response is -65.9% in the assay on CRL-7250, -86.5% with HEK293, -29% in the assay with HaCat and -16.2% in the assay on NIH3T3.

As to `COC(=O)Nc1cc(Nc2cc(NC3CC3)c3ncc(C#N)n3n2)c(Cl)c(N2CCN(C)CC2)c1`, the Potency in the assay on CRL-7250 is 9330 nM (active); with HEK293, 1320 nM (active); with HaCat, 741 nM (active); in the assay with NIH3T3 it was 14800 nM (active).

Regarding `Cc1csc2c(N[C@@H](C)CN3CCN(S(=O)(=O)c4ccc(Cl)c(Cl)c4)CC3)ncnc12`, the Potency is 259 nM (active) in the assay on CRL-7250, 366 nM (active) with HEK293 and 2910 nM (active) in the assay on HaCat.

As for `C#CCCCn1cc(-c2cccc3c2N[C@H](C)CC(=O)N3)cn1`, the max response is -3.86% in the assay with CRL-7250, -13.5% with HEK293, 0.674% in the assay on HaCat and -3.84% in the assay on NIH3T3.

For the molecule `O=C(Nc1ccc(Cl)cc1)C1CCCN(C(=O)c2cccc(-c3ccco3)c2)C1` (stereo unspecified), the results for the Potency in the assay on CRL-7250 and with HEK293 were 13000 nM (active) and 18400 nM (active), respectively. The max response in the assay with HaCat is -30%; with NIH3T3 it was -26.4%.

On to `CC[C@@H](C)Nc1cc(C(=O)NC2CC3CCC(C2)N3c2ccc(C(=O)C3CC3)cn2)c(C)cc1C(N)=O` (stereo partly specified), for which the Potency is 259 nM (active) in the assay on CRL-7250, 130 nM (active) in the assay with HEK293, 184 nM (active) in the assay with HaCat and 206 nM (active) with NIH3T3.

With `C1=C/COCc2cc(ccc2OCCN2CCCC2)Nc2nccc(n2)-c2cccc(c2)COC/1`, the Potency in the assay on CRL-7250 is 6510 nM (active); with HEK293, 2060 nM (active); in the assay with HaCat, 5800 nM (active); with NIH3T3, 4110 nM (active).

With `CCNC(=O)c1noc(-c2cc(Cl)c(O)cc2O)c1-c1ccc(OC)cc1`, the Potency with CRL-7250 was 461 nM (active); in the assay on HEK293, 206 nM (active); in the assay on HaCat, 259 nM (active); with NIH3T3 it was 920 nM (active).

As for `C=C(C)Cn1c(SCC(=O)c2cccs2)nc2sc3c(c2c1=O)CCCC3`, the max response was -0.048% in the assay on CRL-7250 and 2.85% in the assay on HaCat. For the same molecule, the Potency in the assay with HEK293 is 1640 nM (active); in the assay on NIH3T3, 1840 nM (active).

Take `Cc1nc2ccc(CN(C)c3ccc(C(=O)NC(CCC(=O)O)C(=O)O)s3)cc2c(=O)[nH]1` (stereo unspecified): the molecule was classed as inactive in the assay with CRL-7250. The Potency in the assay with HEK293 is 41.1 nM (active); with HaCat, 10.3 nM (active); with NIH3T3, 65.1 nM (active).
